Laboratory results as given in PubChem BioAssay (NCATS).
Results filed as inconclusive are left out. Calls of active or inactive are those of the source. Unless noted, the call rests on the fitted dose curve; in most records, active means well fitted curve in the direction sought with a large enough effect; inconclusive means small, poorly fitted or top-dose-only effect, or another doubt; inactive means no such curve, though single readings can be large; an effect the other way counts as inactive or inconclusive.

Columns and labels:
[1] = target: Rap guanine nucleotide exchange factor 4 (Homo sapiens) (UniProt Q8WZA2); assay: Confirmatory qHTS for agonist of cAMP-regulated guanine nucleotide exchange factor 4 (EPAC2) (AID 1645884);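 further: nucleotide exchange releases bodipy-GDP from Rap1 and this lowers its fluorescence; nearly all actives have a fitted effect of over 65% in size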
Chain of Rap guanine nucleotide exchange factor 4 (Homo sapiens) (Q8WZA2 whole entry, looked up): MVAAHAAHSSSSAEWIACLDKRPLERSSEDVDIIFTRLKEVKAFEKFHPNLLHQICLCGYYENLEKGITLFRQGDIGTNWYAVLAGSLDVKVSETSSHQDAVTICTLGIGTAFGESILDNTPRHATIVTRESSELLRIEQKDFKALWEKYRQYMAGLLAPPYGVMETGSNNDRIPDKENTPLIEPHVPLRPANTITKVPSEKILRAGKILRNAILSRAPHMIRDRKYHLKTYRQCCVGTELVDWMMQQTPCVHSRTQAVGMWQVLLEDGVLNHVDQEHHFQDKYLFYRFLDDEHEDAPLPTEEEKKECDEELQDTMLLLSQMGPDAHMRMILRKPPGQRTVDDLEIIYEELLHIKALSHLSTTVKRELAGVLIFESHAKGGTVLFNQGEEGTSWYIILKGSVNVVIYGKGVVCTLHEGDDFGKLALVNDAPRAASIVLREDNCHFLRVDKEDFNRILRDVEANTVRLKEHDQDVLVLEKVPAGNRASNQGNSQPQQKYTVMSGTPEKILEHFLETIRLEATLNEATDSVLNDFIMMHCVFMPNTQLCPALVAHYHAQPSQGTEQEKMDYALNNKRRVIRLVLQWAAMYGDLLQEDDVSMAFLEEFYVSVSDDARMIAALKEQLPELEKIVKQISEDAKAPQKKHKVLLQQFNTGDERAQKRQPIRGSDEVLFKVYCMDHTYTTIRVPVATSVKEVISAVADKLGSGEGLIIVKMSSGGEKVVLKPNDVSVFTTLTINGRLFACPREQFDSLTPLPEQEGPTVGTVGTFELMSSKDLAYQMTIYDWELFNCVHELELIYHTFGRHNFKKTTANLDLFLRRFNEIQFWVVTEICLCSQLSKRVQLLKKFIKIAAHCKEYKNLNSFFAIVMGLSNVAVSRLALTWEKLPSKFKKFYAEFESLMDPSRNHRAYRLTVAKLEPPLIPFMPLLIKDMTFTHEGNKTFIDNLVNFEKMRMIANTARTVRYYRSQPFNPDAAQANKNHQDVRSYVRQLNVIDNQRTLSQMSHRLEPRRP

[2] = target: Rap guanine nucleotide exchange factor 4 (Homo sapiens) (UniProt Q8WZA2); assay: Confirmatory qHTS for antagonist of cAMP-regulated guanine nucleotide exchange factor 4 (EPAC2) (AID 1645885); further: nearly all actives have a fitted effect of over 25% in size
[3] = target: Rap guanine nucleotide exchange factor 3 (Homo sapiens) (UniProt O95398); assay: Counterscreen qHTS for antagonist of cAMP-regulated guanine nucleotide exchange factor 3 (EPAC1) (AID 1645888);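 further: fluorescence loss as bound BODIPY-GDP is released from Rap1B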
Chain of Rap guanine nucleotide exchange factor 3 (Homo sapiens) (O95398 whole entry, looked up): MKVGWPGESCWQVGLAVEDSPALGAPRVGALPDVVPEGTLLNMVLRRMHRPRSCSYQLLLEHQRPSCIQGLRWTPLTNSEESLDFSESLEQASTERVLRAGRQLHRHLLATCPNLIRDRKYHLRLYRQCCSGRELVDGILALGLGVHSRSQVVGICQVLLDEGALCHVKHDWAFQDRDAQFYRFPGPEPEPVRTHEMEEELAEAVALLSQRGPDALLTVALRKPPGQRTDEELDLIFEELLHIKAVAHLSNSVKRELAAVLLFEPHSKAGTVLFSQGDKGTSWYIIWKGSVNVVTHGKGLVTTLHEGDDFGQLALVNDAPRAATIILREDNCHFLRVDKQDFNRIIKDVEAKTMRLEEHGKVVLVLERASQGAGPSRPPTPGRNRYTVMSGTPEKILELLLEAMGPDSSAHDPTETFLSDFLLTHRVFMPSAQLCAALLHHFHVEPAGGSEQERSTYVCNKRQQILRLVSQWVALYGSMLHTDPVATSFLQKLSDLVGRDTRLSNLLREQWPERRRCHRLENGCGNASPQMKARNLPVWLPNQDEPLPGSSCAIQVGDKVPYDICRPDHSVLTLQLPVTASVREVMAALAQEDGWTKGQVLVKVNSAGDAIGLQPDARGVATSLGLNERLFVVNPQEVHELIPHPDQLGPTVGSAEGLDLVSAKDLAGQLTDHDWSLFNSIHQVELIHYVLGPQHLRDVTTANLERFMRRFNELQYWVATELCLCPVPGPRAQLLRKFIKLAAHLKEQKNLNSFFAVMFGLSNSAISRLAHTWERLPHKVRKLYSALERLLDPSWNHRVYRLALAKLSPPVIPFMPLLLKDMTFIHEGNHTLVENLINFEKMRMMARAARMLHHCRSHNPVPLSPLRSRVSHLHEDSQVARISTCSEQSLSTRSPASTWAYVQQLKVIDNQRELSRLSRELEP
Summary of the method: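 Rap1B-BODIPY-GDP 250 nM + GDP 50 uM; cpds 7-pt, final 9.74 nM–152 uM (activator mode) or from 7.32 nM upwards (inhibitor mode); RT; FI 480/540 nm at 5 and 30 min, then ± cAMP, reread.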

[4] = NCATS anti-infectives library activity on HEK293 viability as a counter-qHTS vs the C. elegans viability qHTS (AID 1745854)
Summary of the method: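 CellTiter-Glo luminescence, read on a CCD imager, scored viability of HEK293 cells after 24 hr compound exposure at 37C. Library tested in several concentrations, 1:5 steps, up to 41.7 uM; digitonin served as control.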

[5] = target: Glutathione peroxidase 1 (Homo sapiens) (UniProt P07203); assay: Primary qHTS Assay for Inhibitors of Recombinant Selenoprotein Glutathione Peroxidase 1 (GPX1) (AID 1845191); further: nearly all actives have a fitted effect of over 65% in size
Chain of Glutathione peroxidase 1 (Homo sapiens) (P07203 whole entry, looked up): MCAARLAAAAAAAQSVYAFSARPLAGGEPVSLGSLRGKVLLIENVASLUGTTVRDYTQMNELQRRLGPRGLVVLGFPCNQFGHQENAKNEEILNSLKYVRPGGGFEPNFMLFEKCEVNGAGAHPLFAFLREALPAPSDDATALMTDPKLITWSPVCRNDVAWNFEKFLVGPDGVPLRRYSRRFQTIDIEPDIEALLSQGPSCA
Summary of the method: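 NADPH consumption tracked by fluorescence at 340/450 nm between t=0 and t=15 min, room temperature. Final mix: 10 nM GPX1, 100 nM glutathione reductase, 1 mM GSH, 0.5 mM NADPH, 0.5 mM cumene hydroperoxide, 0.01% BSA; 30 min compound–enzyme preincubation.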

[6] = target: Phospholipid hydroperoxide glutathione peroxidase GPX4 (Homo sapiens) (UniProt P36969); assay: Primary qHTS Assay for Inhibitors of Recombinant Selenoprotein Glutathione Peroxidase 4 (GPX4) (AID 1845192); further: nearly all actives have a fitted effect of over 65% in size
Chain of Phospholipid hydroperoxide glutathione peroxidase GPX4 (Homo sapiens) (P36969 whole entry, looked up): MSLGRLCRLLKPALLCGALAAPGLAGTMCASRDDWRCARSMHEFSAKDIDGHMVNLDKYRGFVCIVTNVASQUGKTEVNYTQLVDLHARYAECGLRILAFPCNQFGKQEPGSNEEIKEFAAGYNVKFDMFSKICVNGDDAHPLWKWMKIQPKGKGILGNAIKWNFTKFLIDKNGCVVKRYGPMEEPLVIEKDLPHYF
Summary of the method: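 NADPH consumption followed by fluorescence at 340/450 nm, t=0 and after 15 min at room temperature. Reaction started with cumene hydroperoxide (0.5 mM final) after 30 min compound–GPX4 preincubation; final 200 nM GPX4, 100 nM GR, 1 mM GSH, 0.5 mM NADPH.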

[7] = target: Luciferin 4-monooxygenase (Photinus pyralis) (UniProt P08659); assay: Primary firefly luciferase (FLuc) qHTS assay for identification of artifact compounds. (AID 1845220); settings: outcome: dose series up to 54.1 µM; further: nearly all actives have a fitted effect of over 60% in size
Summary of the method: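 FLuc 10 nM; luciferin 10 uM; ATP 10 uM; Tris-acetate pH 7.6, Mg-acetate 10 mM; 15 min RT preincubation; 5 min reaction; luminescence.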

[8] = Primary fluorescence-based thiol-reactive (MSTI) qHTS assay for identification of artifact compounds. (AID 1845221);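 further: series mostly up to about 54 µM; thiol-reactive compounds lower the probe fluorescence signal; nearly all actives have a fitted effect of over 65% in size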
Summary of the method: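 Probe: MSTI 4 uM, PBS pH 7.4, 2% DMSO. Incubation 1 h, RT, light-protected. Readout fluorescence 525/598 nm.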

[9] = tested on: Nanoluciferase (engineered Oplophorus gracilirostris luciferase); assay: Primary Nanoluciferase (NLuc) qHTS assay for identification of artifact compounds. (AID 1845222);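 further: NLuc secreted into diluted conditioned medium of S16 cells; series mostly up to about 54 µM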
Summary of the method: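 NLuc from S16 cell medium (1:55) plus test compounds, 15 min, room temperature. Luminescence after Nano-Glo (1:100) addition, 5 min.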

[10] = Primary redox qHTS assay for identification of artifact compounds. (AID 1845223)
Summary of the method: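 Redox-cycling detection via DTT (250 uM final) oxidation coupled to Amplex Red (25 uM)/HRP (250 mU/mL) in HBSS. 15 min preincubation plus 30 min after DTT, room temperature. Ex/Em 525/598 nm; 4-parameter Hill fit against DMSO and 10 uM DA3003.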

[11] = Viability counterscreen for antagonist of constitutive androstane receptor (CAR) against the NCATS DSHEA and TCM libraries (AID 1794837);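 further: compound exposure lasted 24 h before viability reading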
Summary of the method: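 Cells: HepG2 line carrying CYP2B6 reporter and hCAR, seeded and attached 5 h. Then pin-transferred test substances plus agonist CITCO at 48 uM final; 24 h incubation; fluorogenic viability reagent, 1 h.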

[12] = Viability counterscreen for agonist of constitutive androstane receptor (CAR) against the NCATS DSHEA and TCM libraries (AID 1794838);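 further: HepG2 cells with CYP2B6 reporter and hCAR plus 0.75 µM PK11195 antagonist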
Summary of the method: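 Cell health was measured as CellTiter-Fluor signal in HepG2-CYP2B6-hCAR cells treated for 24 h with substances alongside the hCAR antagonist PK11195 (0.75 uM final).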

[13] = target: Nuclear receptor subfamily 1 group I member 3 (Homo sapiens) (UniProt Q14994); assay: Primary qHTS for agonist of constitutive androstane receptor (CAR) against the NCATS DSHEA and TCM libraries (AID 1794839);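 further: HepG2 cells expressing human CAR with a CYP2B6 reporter plus PK11195 antagonist; luciferase reporter luminescence read with ONE-Glo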
Chain of Nuclear receptor subfamily 1 group I member 3 (Homo sapiens) (Q14994 whole entry, looked up): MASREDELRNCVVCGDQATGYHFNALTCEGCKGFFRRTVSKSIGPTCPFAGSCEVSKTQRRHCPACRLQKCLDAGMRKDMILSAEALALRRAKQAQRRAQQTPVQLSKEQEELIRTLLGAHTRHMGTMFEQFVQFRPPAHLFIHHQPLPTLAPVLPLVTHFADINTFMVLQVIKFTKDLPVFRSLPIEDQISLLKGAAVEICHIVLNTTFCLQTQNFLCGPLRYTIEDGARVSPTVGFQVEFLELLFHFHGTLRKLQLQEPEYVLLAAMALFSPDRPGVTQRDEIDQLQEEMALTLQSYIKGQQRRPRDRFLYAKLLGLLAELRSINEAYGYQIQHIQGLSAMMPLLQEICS
Summary of the method: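 qHTS, agonist mode: HepG2-CYP2B6-hCAR, 2,500 cells/well, 5 h attach; cpds + PK11195 0.75 µM final; 24 h, 37 °C, 5% CO2. Readouts: CellTiter-Fluor (405/540 nm), then ONE-Glo luminescence.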

[14] = HepG2 viability counterscreen (readout 2: ATP content) against the NCATS DSHEA and TCM libraries (AID 1794840)
Summary of the method: (§1)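 Same wells read twice: first fluorescence from cleaved GF-AFC substrate (25 uM final, 30 min, 37C) for live-cell protease, then CellTiter-Glo luminescence after 30 min at room temperature for ATP. HepG2 cells were exposed ~24 h to substances.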

[15] = HepG2 viability counterscreen (readout 1: protease activity) against the NCATS DSHEA and TCM libraries (AID 1794841);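 further: cells exposed to compounds for about 24 h before the protease read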
Summary of the method: as §1

[16] = NCATS anti-infectives library activity on the primary C. elegans qHTS viability assay (AID 1745855; calls by dose curve)
Summary of the method: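 Titration-based screen in worms: eggs hatched overnight in M9, L1 larvae fed TOP10 capsules in S medium with compound, incubated 21 °C for 7 days; fluorescent objects gated by size and intensity at days 0, 3 and 7.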

[17] = target: Cytochrome P450 3A4 (Homo sapiens) (UniProt P08684); assay: qHTS for inhibitors of CYP3A4 against the NCATS DSHEA and TCM libraries (AID 1919971);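 further: inhibition lowers luminescence from luciferin made by CYP3A4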
Chain of Cytochrome P450 3A4 (Homo sapiens) (P08684 whole entry, looked up): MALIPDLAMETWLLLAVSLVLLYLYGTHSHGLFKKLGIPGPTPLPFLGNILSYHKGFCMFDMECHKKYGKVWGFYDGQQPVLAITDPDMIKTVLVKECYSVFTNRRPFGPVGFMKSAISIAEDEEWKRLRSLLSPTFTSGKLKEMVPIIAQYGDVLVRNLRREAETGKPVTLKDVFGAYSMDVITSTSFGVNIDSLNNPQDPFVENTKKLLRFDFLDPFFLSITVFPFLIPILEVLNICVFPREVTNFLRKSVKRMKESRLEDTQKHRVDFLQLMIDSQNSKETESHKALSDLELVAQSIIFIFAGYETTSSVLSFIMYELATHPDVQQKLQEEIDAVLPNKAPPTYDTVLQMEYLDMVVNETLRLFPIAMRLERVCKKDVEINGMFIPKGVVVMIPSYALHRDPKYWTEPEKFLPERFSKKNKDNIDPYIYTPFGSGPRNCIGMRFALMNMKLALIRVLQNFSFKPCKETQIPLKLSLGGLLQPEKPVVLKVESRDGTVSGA
Summary of the method: (§2)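 Substances were tested against enzyme with a pro-luciferin substrate; minus-enzyme wells served as background. After NADPH-initiated oxidation (30-45 min, RT), light was generated with P450-Glo reagent.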

[18] = target: Cytochrome P450 2D6 (Homo sapiens) (UniProt P10635); assay: qHTS for inhibitors of CYP2D6 against the NCATS DSHEA and TCM libraries (AID 1919972)
Chain of Cytochrome P450 2D6 (Homo sapiens) (P10635 whole entry, looked up): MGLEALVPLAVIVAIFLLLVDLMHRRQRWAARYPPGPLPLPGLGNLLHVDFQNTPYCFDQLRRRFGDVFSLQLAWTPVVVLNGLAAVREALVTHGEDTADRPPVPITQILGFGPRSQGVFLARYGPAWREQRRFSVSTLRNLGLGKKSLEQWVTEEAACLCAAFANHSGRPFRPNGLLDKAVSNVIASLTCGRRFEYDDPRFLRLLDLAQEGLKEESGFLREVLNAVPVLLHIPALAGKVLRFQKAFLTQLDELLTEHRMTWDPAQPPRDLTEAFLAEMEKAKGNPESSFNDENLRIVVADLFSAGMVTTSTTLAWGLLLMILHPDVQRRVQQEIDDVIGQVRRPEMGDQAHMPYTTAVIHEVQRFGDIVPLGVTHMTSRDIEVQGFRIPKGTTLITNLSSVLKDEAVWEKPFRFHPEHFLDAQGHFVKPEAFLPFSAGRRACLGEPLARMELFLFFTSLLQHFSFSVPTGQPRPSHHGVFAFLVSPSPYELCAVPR
Summary of the method: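 qHTS, concentration–response format with most substances from 19.5 nM. CYP2D6 + pro-luciferin substrate, 15 min with compound, then 1x NADPH regen, 30–45 min RT dark. Glo detection 30 min, luminescence. Quinidine control.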

[19] = target: Cytochrome P450 2C9 (Homo sapiens) (UniProt P11712); assay: qHTS for inhibitors of CYP2C9 against the NCATS DSHEA and TCM libraries (AID 1919973);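 further: luminogenic pro-luciferin CYP2C9 substrate turned into luciferin with NADPH regeneration; series mostly up to about 34 µM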
Chain of Cytochrome P450 2C9 (Homo sapiens) (P11712 whole entry, looked up): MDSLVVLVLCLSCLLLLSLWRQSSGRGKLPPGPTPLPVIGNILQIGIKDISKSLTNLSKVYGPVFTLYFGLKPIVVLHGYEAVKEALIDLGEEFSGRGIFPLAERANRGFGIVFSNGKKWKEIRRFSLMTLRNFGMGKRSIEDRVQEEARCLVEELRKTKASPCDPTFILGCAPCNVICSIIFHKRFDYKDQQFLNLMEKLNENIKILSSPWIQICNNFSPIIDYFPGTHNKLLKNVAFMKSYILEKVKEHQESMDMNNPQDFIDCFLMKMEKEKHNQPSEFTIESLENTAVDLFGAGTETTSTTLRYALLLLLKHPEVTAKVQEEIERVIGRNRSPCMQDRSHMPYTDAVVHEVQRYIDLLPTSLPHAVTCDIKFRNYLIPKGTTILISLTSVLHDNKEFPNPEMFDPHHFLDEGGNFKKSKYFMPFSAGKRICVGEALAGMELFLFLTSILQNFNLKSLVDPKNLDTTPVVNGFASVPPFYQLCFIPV
Summary of the method: as §2

Measured: Potency

COc1cc(NCCCC(C)N)c2ncccc2c1 (centres undefined)
inactive: [1] | [2] | [3]

C=C1[C@H](CO)[C@@H](O)C[C@@H]1n1cnc2c(=O)[nH]c(N)nc21
inactive: [4] | [5] | [6] | [7] | [8] | [9] | [10]

Nc1nc(=O)n([C@@H]2CS[C@H](CO)O2)cc1F
inactive: [4] | [5] | [6]

C=C1CC[C@H](O)CC1=C/C=C1\CCC[C@]2(C)[C@@H]([C@H](C)/C=C/[C@H](C)C(C)C)CC[C@@H]12
inactive: [11] | [12] | [13] | [14] | [15] | [5] | [6] | [7] | [9]

NC(=O)Oc1ccc(Cc2ccccc2)cc1
inactive: [1] | [2]

O=C(O)c1cc(N=Nc2ccc(O)c(C(=O)O)c2)ccc1O
inactive: [1] | [5]

CNC(=O)[C@H](Cc1c[nH]c2ccccc12)NC(=O)[C@@H](CC(=O)NO)CC(C)C
inactive: [4] | [16] | [5] | [6]

CC(=O)N=c1sc(S(N)(=O)=O)nn1C
inactive: [4] | [5] | [6]

COc1ccc2c(c1)N(C[C@H](C)CN(C)C)c1ccccc1S2
inactive: [1] | [2] | [6]

CC(C)=CCC/C(C)=C/C=C/C(C)=C/C=C/C(C)=C/C=C/C=C(C)/C=C/C=C(C)/C=C/C=C(\C)CCC=C(C)C
not listed: [1] | [2] | [3] | [7] | [8] | [9] | [10] | [16]
inactive: all other assays above

CSc1nc2cc(Oc3cccc(Cl)c3Cl)c(Cl)cc2[nH]1
inactive: [1]

CC(C)c1nc(N(C)S(C)(=O)=O)nc(-c2ccc(F)cc2)c1/C=C/C(O)CC(O)CC(=O)O (centres undefined)
inactive: [4] | [5] | [6]

O=C(Nc1ccc(O)cc1)c1ccccc1O
inactive: [4] | [5] | [6]
